{
  "source": "PubChem BioAssay AID1508600",
  "about": "(Functional Genomics Laboratory (NCATS/FGL), 2020)",
  "note": "The whole screen tested about 53,000 sequences, of which about 3,700 (7%) were called active. The entries come from a sample that favours actives as a whole. A number with no mark means an inactive call.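 The calls were made as follows: active = gene knockdowns whose robust z-score for IL-1 alpha signal is at least 2 or at most -2, so actives lie on both sides; inactive = the rest.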",
  "data": [
    {"assay": "Components of the Cytosolic LPS Sensing Pathway: Gene Identification via Genome-wide siRNA Screen", "details": "RAW264.7 macrophages, IL-1a HTRF, actives lie on both sides, screened at 100 nM (by protocol), cells primed 5 h with Pam3CSK4 first", "excerpt": "Non-canonical inflammasome activation by cytosolic LPS is a critical component of the host response to Gram-negative bacterial infection, however we lack a comprehensive understanding of the cellular processes that control this pathway. Here we describe a genome-wide siRNA screen to identify genes regulating the mouse macrophage IL-1 alpha response to cytosolic LPS.\nRAW264.7 cells were maintained in complete DMEM media, comprising DMEM with 4.5 g/L glucose, 10% FBS (Gemini Bio-Products, West Sacramento, CA), 2 mM Glutamine (Lonza) and 20 mM HEPES (Lonza), hereafter complete DMEM.\nThe RNAi screen was conducted in 384-well format using the Ambion Silencer Mouse Genome siRNA Library (#4391425), which consists of three unique, nonoverlapping, nonpooled siRNAs for each of 17,000 gene targets. siRNA reagents ([…]) were stamped into 384-well white flat-bottom microplates (Corning, 3570) using a Velocity11 VPrep liquid handling system (Agilent) integrated into a BioCel robotic platform (Agilent) in columns 1-22, leaving columns 23-24 empty for negative (Ambion, Negative control #1) and positive (mouse Casp4) controls, respectively. The median value of each plate's negative control column was used to normalize sample wells, and the positive control was used to assess transfection efficiency and assay performance.\nLipofectamine RNAiMAX Transfection Reagent ([…]; Invitrogen) was added in […] serum-free, antibiotic-free media to plate wells using a Thermo Scientific Matrix WellMate and Microplate Stacker. Plates were incubated for 45 min at room temperature to allow for the sufficient formation of siRNA-lipid complexes. Cells were seeded at a density of 1x10^4 cells per well in 20 microL media containing 20% (vol/vol) FBS without antibiotics. The final concentration of siRNA in each well was 100 nM. Cells were cultured for 48h at 37 degrees C in 5% CO2 before addition of […] of TLR ligand Pam3CSK4 for 5 hours. The medium was then removed, replaced with […] growth media and cell were transfected with […] of LipidA and TransIT-TKO (Mirus) for 24 hour. At the end of the LipidA treatment, […] of supernatant was transferred to a 384 Greiner Bio-one non-binding low volume plate and […] of IL-1a HTRF reagent (Cisbio, 62MIL1APEH) was added and incubated at room temperature overnight. The plates were read on an EnVision plate reader (PerkinElmer). Cell viability was measured by adding 20ul Cell Titer Glo to the original plate and running a luminescence read on the EnVision. The quantified IL-1a signal for each siRNA gene-targeted well was divided by the median of the negative control wells and multiplied by 100 to achieve a negative control normalized value for each well/siRNA. This normalized value was then used to generate a robust z-score by first taking the log of each value and then by subtracting the median and dividing by the […].", "values": [
      {"sequence": "GGAACUUUUUAAGAUGCGUTT against Ranbp1", "z-score": -0.36},
      {"sequence": "CCACCUAUCAGGAUUCAACTT against Sf3b6", "z-score": "-3.37 (active)"},
      {"sequence": "GGUGCCAACCUCAAUUCAUTT against Hnf4a", "z-score": 1.9},
      {"sequence": "GGGCACAUACUCAGAUGAATT against Ngfr", "z-score": -0.62},
      {"sequence": "CCCGGGUCUUUGAUAUCUUTT against Evi5l", "z-score": "2.03 (active)"},
      {"sequence": "GCACAAUAAUAAUGACACUTT against AI597479", "z-score": "2.76 (active)"},
      {"sequence": "GCUGGGUCAAACAUGACGUTT against Klhl17", "z-score": 0.452},
      {"sequence": "UGAAAAGAGCAAUGAAGAATT against Olfr177", "z-score": -0.36},
      {"sequence": "GGGCCUAUGUGCUUUAUAUTT against Usp8", "z-score": -0.0584},
      {"sequence": "GGUUUAGCUGCUGACUUAATT against Strn3", "z-score": 1.03},
      {"sequence": "GGAGGAAGAACUGUCUUUGTT against Wasf1", "z-score": 0.221},
      {"sequence": "GGACAAGAGGAGCUUUUGCTT against Id3", "z-score": -0.446},
      {"sequence": "GGGAUACUACUUUCUAACATT against Rspo3", "z-score": 1.29},
      {"sequence": "CGUAGAGAUCAGUUCAAUGTT against Clock", "z-score": -1.36},
      {"sequence": "GCAUUUGAAUCGACUACAGTT against Vti1b", "z-score": 0.691},
      {"sequence": "GGAUUCAAGCAUCGGAUUGTT against Adamts6", "z-score": 1.11},
      {"sequence": "CCACCUGACUUUUGGAAGATT against Coro1b", "z-score": -1.8},
      {"sequence": "GGCAAAAAGGCAGUAGCCATT against Ncl", "z-score": 0.644},
      {"sequence": "GGUACGACUUGGAAGAAAUTT against Rock2", "z-score": -0.415},
      {"sequence": "GCGGUAUGAGAAGGUUCCATT against Rap2a", "z-score": "3.48 (active)"},
      {"sequence": "GGAGUUUUGAAUAAACCAATT against Tmc7", "z-score": -0.2},
      {"sequence": "CCUUUUUGCUGAAUGUGGATT against Aard", "z-score": 0.798},
      {"sequence": "GGAGACCUGGCAAAUGUAATT against Dctn5", "z-score": 0.884},
      {"sequence": "CGGUGACAUUUGUGAAACUTT against Smn1", "z-score": "-2.05 (active)"},
      {"sequence": "CGUGAACUUUCAGAGCAGGTT against Rrp36", "z-score": 0.124},
      {"sequence": "GGCAAACGAUAAAGAAAUCTT against Ptp4a2", "z-score": 1.58},
      {"sequence": "GGCCGUGUUAUCCAGAUUGTT against Prkcd", "z-score": 1.43},
      {"sequence": "GCACUCAAAUGGUAGAUUCTT against Socs6", "z-score": -0.315},
      {"sequence": "GCAAUGGACUGACAUGUCATT against Csdc2", "z-score": -0.339},
      {"sequence": "GGGAGAACCAGCACAACAUTT against Cavin2", "z-score": -1.8},
      {"sequence": "GGAAAAGGAGGAGAGUUAUTT against Nkapl", "z-score": 0.153},
      {"sequence": "GGCUUGCAUAUCUAUUGGATT against Map2k6", "z-score": "2.61 (active)"},
      {"sequence": "GGCUCUGGAAAAGAACAACTT against Sds", "z-score": 1.52},
      {"sequence": "CCCAGAUACCUGGAAAACGTT against Fam189a1", "z-score": "-2.17 (active)"},
      {"sequence": "GGAUCAUGGGCGAAUGAUGTT against Rae1", "z-score": -1.41},
      {"sequence": "GGCAUUGUUUUCAUUGUGGTT against Cldn7", "z-score": -0.0872},
      {"sequence": "GGCAGUAAAUAGUAAGAAATT against Ccr9", "z-score": -0.716},
      {"sequence": "GCAUAAUAGCGCAAGCUACTT against Ifi47", "z-score": 0.0047},
      {"sequence": "GCUUGGCCGUGAUUGUUGCTT against Fndc10", "z-score": "2.35 (active)"},
      {"sequence": "GGAACAAAGACUUCAAAGATT against Olfr323", "z-score": -0.249},
      {"sequence": "GGGCAGUUUUACAAAUGUUTT against Fbxw8", "z-score": 0.985},
      {"sequence": "GGACUUCUCUGUGAAGAUGTT against Ctsf", "z-score": -0.129},
      {"sequence": "GCAGGACAAGGACAACACUTT against Dyrk2", "z-score": "-2.1 (active)"},
      {"sequence": "GGGCAAACCAGUUAGCAGATT against Atxn2", "z-score": 0.278},
      {"sequence": "GCAAGCAAUAGAGGAACCUTT against Rnf38", "z-score": 0.0643},
      {"sequence": "GGACAUGACUCUAAAAAAATT against Slc44a3", "z-score": "4.43 (active)"},
      {"sequence": "GGAGAAAAAGAGAUAAGGUTT against Ppp2r2b", "z-score": -0.893},
      {"sequence": "GCAUGCGCCCUAAAGGAAATT against Zmynd15", "z-score": 0.687},
      {"sequence": "GGUUGAAGAGCAUGAGAGCTT against A330041J22Rik", "z-score": 1.01},
      {"sequence": "GCAUCUGCAUUUUUUGCUATT against Prox1", "z-score": 1.29},
      {"sequence": "CCCACCUAGGUUCAUCCCATT against Fat1", "z-score": -1.4},
      {"sequence": "GGCUGUGACUAUGUUGUGCTT against Top3b", "z-score": "-2.15 (active)"},
      {"sequence": "GCAUGCCUAAAUUUGGGACTT against Fyb", "z-score": 0.805},
      {"sequence": "GGCAUGGACAUUGAUGACATT against Dnajb1", "z-score": -0.834},
      {"sequence": "GGUGAUGGAAUACCAAAGGTT against Dnajc28", "z-score": -0.736},
      {"sequence": "GGACAAACAGGGAGAAAGATT against Mogat2", "z-score": -0.091},
      {"sequence": "GUUCCUGCUGAUCAAGGACTT against Nsmce3", "z-score": 0.2},
      {"sequence": "GGAGCGAGAAGGUAAAGUCTT against Pibf1", "z-score": 1.05},
      {"sequence": "GGUGUUCAAAAUUCCUGCCTT against Mbl2", "z-score": 0.0864},
      {"sequence": "GGUUGUGCACAGCAGUGUUTT against Crct1", "z-score": -0.716},
      {"sequence": "GCCUGGUUAUUAAUUUAUCTT against Dzank1", "z-score": -0.724},
      {"sequence": "GGAUUGUCAGAGAAAGAGATT against Syt3", "z-score": -0.751},
      {"sequence": "GCAAAGCCCUAUUCCUAAUTT against Vmn2r42", "z-score": 1.21},
      {"sequence": "GGAAUGCUUAAAGCUUUAATT against Clasp2", "z-score": 0.353},
      {"sequence": "GGUUUGAACUUCAGCAACUTT against Adam15", "z-score": "-2.17 (active)"},
      {"sequence": "CCACUUCCUUACGAUUGAUTT against Aadacl4fm1", "z-score": "-2.09 (active)"},
      {"sequence": "GGGAGGAAGAAGAAGGUCATT against Atp1b4", "z-score": -0.193},
      {"sequence": "GGAAAUAAUUCACUCACCATT against Eya1", "z-score": "-2.99 (active)"},
      {"sequence": "GGAAAGAUUUCGAACAAUCTT against Rab1a", "z-score": 1.66}
    ]}
  ]
}
